Assay results: PubChem BioAssay AID720518 (National Center for Advancing Translational Sciences (NCATS), 2013)
Records with an inconclusive call do not appear. Values without a mark were called inactive. Calls come from the whole dose curve.

test: qHTS for Inhibitors of Cell Surface uPA Generation: Wild-type Protective Antigen (WT-PrAg) Counterscreen for Cherry-picked Compounds; conditions: cells, WT protective antigen toxicity counterscreen; series mostly up to 115 µM; activity (protection): at the top concentration; note: 0% is about no effect

| Structure (SMILES) | activity (protection) [%] |
| --- | --- |
| COC(=O)/C(C#N)=C\c1c(OC)[nH]c2ccccc12 | -0.248 |
| Cc1ccnc(N2CCN(C(=O)CSc3nc4ccccc4nc3N3CCC(C)CC3)CC2)c1 | -2.13 |
| CCC(CC)Nc1ccc(C(CC(N)=O)NC(=O)Cc2ccc(Br)cc2)cc1[N+](=O)[O-] (configuration not stated) | -2.11 |
| O=C(NNC(=O)c1cccc(-n2cccc2)c1)c1ccc(F)cc1 | -0.872 |
| Cc1ccc(C2=NS(=O)(=O)N(C)C(C(=O)NC3CCCC3)=C2)cc1 | -0.662 |
| COc1ccc(NC(=O)c2nn(C)c3c2CS(=O)(=O)c2ccccc2-3)cc1 | -0.433 |
| CC(=O)Oc1ccc(OC(C)=O)c(SCCCCCCl)c1 | -2.59 |
| CCCCCCCCCOC(=O)C1N2C(=O)[C@@H](NC(=O)COc3ccccc3)[C@H]2SC1(C)C (some centres not stated) | -2.25 |
| COc1ccccc1NNC(=O)C(O)(c1ccccc1OC)c1ccccc1OC | 1.06 |
| Oc1ccc(/C=N/Nc2cccc(Cl)n2)c(O)c1 | -2.29 |
| O=C(O)c1ccc(-c2ccc(/C=C3\NC(=O)N(Cc4ccc(Cl)cc4)C3=O)o2)cc1 | 0.0956 |
| CCn1c(SC(C)C(=O)NC2CCCC2)nc2cc(S(N)(=O)=O)ccc21 (configuration not stated) | 4.81 |
| CCc1c(C)sc(NC(=S)N2CC(C)OC(C)C2)c1C(=O)OC (configuration not stated) | 0.312 |
| CCc1ccccc1N1C(=O)CC(Sc2nccc(C)n2)C1=O (configuration not stated) | 0.6 |
| C/C=C(/C(=C/C)c1ccc(O)cc1)c1ccc(O)cc1 | -2.13 |
| COC(=O)C1=C(c2cccc(OC)c2OC)C[C@@H]2CC[C@H]1N2C(=O)NC1CC1 | -0.417 |
| CCOc1ccc(C(=O)NCCO)cc1 | -0.622 |
| CC1C2=C(CC(C)(C)CC2=O)NC2=C1C(=O)CC(C)(C)C2 | -0.457 |
| CCOC(=O)CN1C(=O)N[C@@H](c2ccccc2)C(C(C)=O)=C1C | 0.206 |
| COc1ccc(C2=C/C(=C\c3ccccc3OC(C)=O)C(=O)O2)cc1 | -1.93 |
| CCN(c1ccc(OC)cc1)S(=O)(=O)c1ccc2c(c1)NC(=O)CS2 | -1.04 |
| FC(F)(F)Oc1ccc(NC2=NCCCS2)cc1 | -0.406 |
